One experiment deals with Albumin (Bos taurus) (UniProt P02769). In words: bovine serum albumin binders on microarray, profiling panel, artefact control for SMM control protein annotation, biochemical, small-molecule microarray, Alexa647 label, 635/667 nm fluorescence (AID 1118).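 Also: score merges 667 nm emission intensity and signal-to-noise per printed compound spot.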 The following applies: BSA-A647 binding, fluorescence 635 nm, higher = more signal.
Experiment [1] can be described thus: small-molecule microarray binders of probe aXIP, primary screen, biochemical, NeuroSMM set, 635/667 nm fluorescence (AID 1119).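 Also: probe is the protein aXip251-270 applied at 1 µg/mL to compound-printed slides; binding of probe to printed compounds measured as 667 nm fluorescence plus signal to noise.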 The following applies: higher = more signal, called active from +8 up or from −8 down.
A short description of experiment [2]: small-molecule binders of probe aNOTCH3, primary screen, biochemical, small-molecule microarray, 635/667 nm fluorescence (AID 1120).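 Also: probe is a biotin-tagged antibody raised against NOTCH3 rather than NOTCH3 protein; score merges spot fluorescence near 667 nm with spot signal to noise.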 The following applies: higher = more signal.
Experiment [3] in a line: small-molecule binders of probe aNOTCH2, primary screen, biochemical, small-molecule microarray, 635/667 nm fluorescence (AID 1121).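 Also: score merges feature fluorescence read at 667 nm with its signal to noise.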 The following applies: higher = more signal.
Experiment [4] has as its target Carbonic anhydrase 2 (Homo sapiens) (UniProt P00918). Briefly: CAII small-molecule binders, profiling panel, biochemical, small-molecule microarray, Alexa647-labelled CAII (AID 1122). The note with it: CAII-A647 binding fluorescence, higher = more signal.
Experiment [5] can be described thus: COS7 lysate on small-molecule microarray, probe aHis, 635 nm (AID 1123).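 Also: z-score combines 667nm fluorescence intensity with signal-to-noise per printed compound spot.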 The note with it: COS7 cell lysate, fluorescence, higher = more signal.
Experiment [6] is described as follows: compound binding in COS7 lysate, probe aLAP1, primary screen, cell lysate, small-molecule microarray (AID 1124).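 Also: lysate comes from COS7 cells expressing LAP1 and is applied at 0.3 µg/mL; score merges spot fluorescence near 667 nm with signal-to-noise over triplicate slides.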 The note with it: probe aLAP1, fluorescence, higher = more signal.
The next experiment concerns Sam68 (KHDRBS1). Briefly: Sam68 small-molecule binders, primary screen, biochemical, small-molecule microarray, 635 nm fluorescence (AID 1125).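 Also: score merges 667 nm channel intensity with signal to noise over triplicate slides.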 The note with it: small-molecule microarray binding, higher = more signal.
Experiment [7] concerns Chordin-like protein 2 (CHRDL2). Briefly: CHRDL2 small-molecule binders, primary screen, biochemical, small-molecule microarray, 635 nm fluorescence (AID 1126).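 Also: printed compound slides probed with Chrdl2 protein at 4 µg/mL for 1 h at 4 C; score merges 667 nm emission intensity with signal to noise over three replicate slides.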 The note with it: small-molecule microarray binding, fluorescence 635 nm; higher = more signal.
In experiment [8] the target is Concanavalin-A (Canavalia ensiformis) (UniProt P02866). In words: ConA small-molecule binders, primary screen, artefact control for SMM control protein annotation, biochemical, small-molecule microarray, Alexa647 label, 635 nm (AID 1127).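 Also: z combines 667 nm emission intensity with signal-to-noise across three replicate slides.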 The following applies: ConA-A647 binding fluorescence, higher = more signal.
A short description of experiment [9]: anti-His antibody binders, primary screen, artefact control for SMM control protein annotation, biochemical, small-molecule microarray, 635 nm fluorescence (AID 1128).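 Also: score merges feature fluorescence with signal-to-noise for each printed compound spot.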 The note with it: anti-His Alexa647 antibody binding, higher = more signal.
The subject of experiment [10] is Human papillomavirus type 1a E7 protein (residues 1-88). In words: HPV1a E7 small-molecule binders, primary screen, biochemical, small-molecule microarray, residues 1-88, 635 nm (AID 1129). The following applies: small-molecule microarray binding, fluorescence 635 nm; higher = more signal.
In experiment [11] the target is Focal adhesion kinase 1 (Homo sapiens) (UniProt Q05397). Briefly: small-molecule microarray binders of FAK, primary screen, biochemical, 635/667 nm fluorescence, BSA, DTT (AID 1130).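 Also: composite of spot emission at 667 nm and signal to noise over triplicate slides.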 The following applies: PTK2 binding, 635 nm fluorescence, higher = more signal.
Experiment [12] has as its system Fibrinogen (Alexa647-labelled). Briefly: fibrinogen binders on compound microarrays, profiling panel, artefact control for SMM control-protein annotation, biochemical, small-molecule microarray, 635/667 nm fluorescence (AID 1131).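 Also: z-score merges 667 nm fluorescence with per-spot signal-to-noise over triplicate slides.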 The note with it: fibrinogen-A647 binding fluorescence, higher = more signal.
The target of experiment [13] is Follistatin (Homo sapiens) (UniProt P19883). Briefly: follistatin binders on small-molecule microarrays, primary screen, biochemical, small-molecule microarray, 635/667 nm fluorescence (AID 1132). The note with it: FST binding, 635 nm fluorescence, higher = more signal.
Experiment [14] concerns the target Fibroblast growth factor 2 (Homo sapiens) (UniProt P09038). Briefly: FGF2 binders on small-molecule microarrays, primary screen, biochemical, small-molecule microarray, 635/667 nm fluorescence (AID 1133). The following applies: small-molecule microarray binding, FGF2, fluorescence 635/667; higher = more signal.
Experiment [15] in a line: mitochondrial membrane potential change in A549 cells, profiling panel, cell-based, JC-1 fluorescence, basal, 24 h, 100 nL (AID 1138).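 Also: A549 lung adenocarcinoma cells under basal conditions with no added stimulus; test concentration not given here.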 The note with it: higher = more signal.
Another experiment relates to Lefty1. Briefly: Lefty1 binders on small-molecule microarrays, primary screen, biochemical, small-molecule microarray, 635/667 nm fluorescence (AID 1139). The note with it: small-molecule microarray binding, fluorescence 635/667; higher = more signal.
In experiment [16] the test system is wheat germ agglutinin (Triticum aestivum), Alexa647-labelled. In words: wheat germ agglutinin binders on compound microarrays, profiling panel, artefact control for SMM control-protein annotation, biochemical, small-molecule microarray, 635/667 nm fluorescence (AID 1140).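 Also: score merges 667 nm feature emission with signal to noise over triplicate slides.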 The note with it: WGA-A647 binding, 635 nm fluorescence, higher = more signal.
Experiment [17] has as its target Luciferin 4-monooxygenase (Photinus pyralis) (UniProt P08659). In words: firefly luciferase enzyme inhibitors, primary screen, biochemical, luminescence, purified enzyme, 2006 set (AID 1141).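 Also: cell-free assay with purified firefly luciferase at 100 ng per well in PBS; test concentration not given here.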 The following applies: SteadyGlo luminescence, 30 min, higher = more signal, called active from +8 up or from −8 down.

Activity calls are given as the source filed them.

Chain of Focal adhesion kinase 1 (Homo sapiens) (Q05397 whole entry, looked up): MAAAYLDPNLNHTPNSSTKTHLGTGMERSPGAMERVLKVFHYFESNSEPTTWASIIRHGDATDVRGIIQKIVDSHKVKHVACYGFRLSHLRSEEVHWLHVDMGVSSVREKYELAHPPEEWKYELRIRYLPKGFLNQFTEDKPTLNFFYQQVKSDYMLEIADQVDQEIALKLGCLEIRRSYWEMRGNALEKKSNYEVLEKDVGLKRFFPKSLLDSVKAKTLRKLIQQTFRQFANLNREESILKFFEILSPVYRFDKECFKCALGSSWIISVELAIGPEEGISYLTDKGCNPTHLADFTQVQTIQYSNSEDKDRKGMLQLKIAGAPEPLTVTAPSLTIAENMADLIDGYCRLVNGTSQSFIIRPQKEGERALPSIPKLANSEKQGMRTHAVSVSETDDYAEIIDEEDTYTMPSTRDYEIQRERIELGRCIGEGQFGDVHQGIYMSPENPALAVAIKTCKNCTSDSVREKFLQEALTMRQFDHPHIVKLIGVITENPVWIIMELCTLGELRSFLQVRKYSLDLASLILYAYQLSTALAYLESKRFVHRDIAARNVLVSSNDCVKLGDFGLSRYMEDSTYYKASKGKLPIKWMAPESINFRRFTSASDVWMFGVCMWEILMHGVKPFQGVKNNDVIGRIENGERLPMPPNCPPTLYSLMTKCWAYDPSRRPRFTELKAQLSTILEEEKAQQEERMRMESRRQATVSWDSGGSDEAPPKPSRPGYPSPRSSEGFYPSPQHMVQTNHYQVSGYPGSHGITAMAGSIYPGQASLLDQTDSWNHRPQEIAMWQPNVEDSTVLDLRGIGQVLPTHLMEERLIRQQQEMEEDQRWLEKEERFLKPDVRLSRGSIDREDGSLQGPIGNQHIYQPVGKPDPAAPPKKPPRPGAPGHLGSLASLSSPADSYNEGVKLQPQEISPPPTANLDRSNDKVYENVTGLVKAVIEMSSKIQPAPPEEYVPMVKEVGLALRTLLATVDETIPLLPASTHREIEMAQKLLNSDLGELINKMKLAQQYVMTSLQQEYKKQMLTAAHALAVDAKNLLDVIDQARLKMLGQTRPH
Chain of Luciferin 4-monooxygenase (Photinus pyralis) (P08659 whole entry, looked up): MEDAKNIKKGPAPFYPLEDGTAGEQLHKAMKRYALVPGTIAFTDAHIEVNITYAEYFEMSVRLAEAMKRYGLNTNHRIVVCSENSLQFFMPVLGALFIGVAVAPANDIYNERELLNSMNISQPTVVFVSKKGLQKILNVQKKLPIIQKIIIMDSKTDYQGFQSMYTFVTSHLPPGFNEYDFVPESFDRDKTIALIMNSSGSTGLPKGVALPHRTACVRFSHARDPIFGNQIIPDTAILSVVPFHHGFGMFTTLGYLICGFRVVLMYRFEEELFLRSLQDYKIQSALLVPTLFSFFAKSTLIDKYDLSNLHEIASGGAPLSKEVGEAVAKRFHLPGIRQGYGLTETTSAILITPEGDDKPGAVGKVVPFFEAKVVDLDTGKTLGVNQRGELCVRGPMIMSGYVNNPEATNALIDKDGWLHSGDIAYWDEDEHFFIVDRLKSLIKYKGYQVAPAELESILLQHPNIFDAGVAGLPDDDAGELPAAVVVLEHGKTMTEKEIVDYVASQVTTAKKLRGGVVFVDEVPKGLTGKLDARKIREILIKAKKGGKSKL
Chain of Concanavalin-A (Canavalia ensiformis) (P02866 whole entry, looked up): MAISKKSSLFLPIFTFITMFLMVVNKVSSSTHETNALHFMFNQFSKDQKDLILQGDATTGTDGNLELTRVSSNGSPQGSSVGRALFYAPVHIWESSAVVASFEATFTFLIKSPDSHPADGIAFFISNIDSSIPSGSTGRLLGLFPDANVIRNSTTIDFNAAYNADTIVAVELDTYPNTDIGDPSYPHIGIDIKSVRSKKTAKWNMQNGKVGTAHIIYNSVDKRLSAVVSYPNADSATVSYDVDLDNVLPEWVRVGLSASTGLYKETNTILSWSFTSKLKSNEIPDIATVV
Chain of Follistatin (Homo sapiens) (P19883 whole entry, looked up): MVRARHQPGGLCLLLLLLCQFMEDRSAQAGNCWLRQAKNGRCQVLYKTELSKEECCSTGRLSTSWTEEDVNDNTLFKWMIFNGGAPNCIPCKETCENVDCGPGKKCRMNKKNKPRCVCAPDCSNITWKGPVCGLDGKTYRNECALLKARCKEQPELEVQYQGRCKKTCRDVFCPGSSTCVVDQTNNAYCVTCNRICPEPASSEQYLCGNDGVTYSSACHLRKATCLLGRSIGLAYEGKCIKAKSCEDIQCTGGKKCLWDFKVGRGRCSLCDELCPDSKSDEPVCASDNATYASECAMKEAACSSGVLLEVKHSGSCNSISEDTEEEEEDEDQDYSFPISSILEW
Chain of Albumin (Bos taurus) (P02769 whole entry, looked up): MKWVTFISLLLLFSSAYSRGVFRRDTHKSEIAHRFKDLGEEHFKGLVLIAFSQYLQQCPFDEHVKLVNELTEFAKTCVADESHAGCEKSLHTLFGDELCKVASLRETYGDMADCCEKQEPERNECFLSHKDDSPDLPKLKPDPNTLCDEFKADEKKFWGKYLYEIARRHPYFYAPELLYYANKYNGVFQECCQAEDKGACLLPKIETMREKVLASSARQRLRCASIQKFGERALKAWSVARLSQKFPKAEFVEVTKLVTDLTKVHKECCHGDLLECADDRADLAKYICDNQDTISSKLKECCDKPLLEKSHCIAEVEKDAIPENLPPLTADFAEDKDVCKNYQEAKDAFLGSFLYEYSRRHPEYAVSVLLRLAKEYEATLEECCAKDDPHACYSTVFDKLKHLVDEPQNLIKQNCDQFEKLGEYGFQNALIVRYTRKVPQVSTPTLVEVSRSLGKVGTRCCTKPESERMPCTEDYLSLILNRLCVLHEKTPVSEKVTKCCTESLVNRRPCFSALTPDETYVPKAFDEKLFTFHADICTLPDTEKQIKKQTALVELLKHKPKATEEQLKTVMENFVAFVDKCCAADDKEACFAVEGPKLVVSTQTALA
Chain of Fibroblast growth factor 2 (Homo sapiens) (P09038 whole entry, looked up): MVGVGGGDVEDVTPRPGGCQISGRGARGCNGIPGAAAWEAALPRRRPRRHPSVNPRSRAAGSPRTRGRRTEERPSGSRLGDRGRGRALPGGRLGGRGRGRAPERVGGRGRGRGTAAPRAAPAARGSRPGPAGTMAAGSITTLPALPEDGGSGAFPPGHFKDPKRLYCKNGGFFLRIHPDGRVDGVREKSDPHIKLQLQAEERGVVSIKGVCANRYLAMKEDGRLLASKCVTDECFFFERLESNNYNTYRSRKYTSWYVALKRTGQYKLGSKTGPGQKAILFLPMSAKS

For `COc1ccc(NC(=O)O[C@H]2[C@H](OC(=O)Nc3ccccc3)[C@@H](OC(=O)Nc3ccccc3)[C@@H](OC)O[C@@H]2CO)cc1`, the composite z-score in the experiment with Albumin (Bos taurus) is 0.137; in experiment [2], -0.0003; in experiment [3], -0.0878; in [4], 0.761; in experiment [5], 2.8; in experiment [6], 0.624. Further, the composite z-score worked out at 1.29 in the experiment with Sam68 (KHDRBS1); 0.402 in [7]; 1.13 in experiment [8]; 1.77 in experiment [9]; 1.21 in [10]; 0.634 in experiment [11]. The composite z-score in [12] was determined as 0.825; in [13], 1.34; in [14], 1.72; in the experiment with Lefty1, 0.512; in experiment [16], 0.626. The composite Z-score in experiment [1] is -0.275 (inactive). The z-score in experiment [15] was -0.506; in experiment [17], 0.0551 (inactive).

In the case of `COc1ccc(C(O)C2C=CC3C(=O)N(c4ccccc4)C(=O)C3N2Nc2ccc([N+](=O)[O-])cc2)cc1` (stereo not given), the composite z-score was 0.968 with Albumin (Bos taurus); 0.84 in experiment [2]; 0.495 in [3]; 0.637 in experiment [4]; 2.86 in experiment [5]; 0.64 in experiment [6]. Moreover, the composite z-score is 1.31 in the experiment with Sam68 (KHDRBS1); -0.936 in experiment [7]; 0.989 in [8]; 2.11 in experiment [9]; 1.24 in [10]; 0.961 in experiment [11]. In addition, the composite z-score in [12] was 1.01; in [13], 0.848; in experiment [14] it was -0.246; with Lefty1, -0.344; in [16], 1.14. For the same compound, the composite Z-score in experiment [1] is 1.19 (inactive). Further, the z-score was 0.103 in [15] and 0.732 (inactive) in experiment [17].

Consider `COCCOC(=O)N1C(=O)[C@@]2(c3cc(C#Cc4ccc(OC)cc4)ccc31)[C@H](C(=O)Nc1nc3ccccc3s1)[C@H]1C(=O)O[C@H](c3ccccc3)[C@H](c3ccccc3)N1[C@@H]2c1ccc(O)cc1`, for which the composite z-score was 0.374 with Albumin (Bos taurus); 0.214 in experiment [2]; -0.118 in experiment [3]; -0.111 in experiment [4]; 1.91 in experiment [5]; 0.171 in experiment [6]. Moreover, the composite z-score in the experiment with Sam68 (KHDRBS1) was 1.33; in experiment [7] it was 0.576; in [8] it was 1.16; in experiment [9], -0.0507; in experiment [10], 1.13; in experiment [11] it was 0.0931. Further, the composite z-score in experiment [12] came out at 0.965; in experiment [13], 1.29; in experiment [14], 1.09; in the experiment with Lefty1, 1.18; in [16], 0.927. In addition, the composite Z-score in experiment [1] is 0.364 (inactive). In addition, the values for the z-score in experiment [15] and in experiment [17] were -2.26 and -0.0504 (inactive), respectively.

As for `C=C(CCCC)/C(=C/C[C@@H](OC(=O)c1ccncc1)c1ccccc1OCCO)c1cnc2ccccc2c1`, the composite z-score is 0.459 with Albumin (Bos taurus); 0.28 in experiment [2]; -0.105 in experiment [3]; 0.719 in [4]; 0.457 in experiment [5]; 0.603 in experiment [6]. Further, the composite z-score with Sam68 (KHDRBS1) is 1.3; in [7], 0.924; in experiment [8], 1.07; in [9], 0.433; in [10], 1.12; in experiment [11], 0.0585. Besides, the composite z-score is 0.963 in experiment [12]; 1.44 in experiment [13]; 1.43 in experiment [14]; 1.61 in the experiment with Lefty1; 1.17 in [16]. Moreover, in experiment [1], the composite Z-score is -0.869 (inactive). Also, the z-score in experiment [15] was 1.34; in [17], -0.514 (inactive).

With `C=CCC(OC(C)=O)[C@@H]1[C@@H](N(Cc2cc3ccccc3o2)C(=O)Cc2ccc(F)cc2)c2cc(OCCCO)ccc2N1C(=O)c1ccc2ccccc2c1` (stereo not given in full), the composite z-score with Albumin (Bos taurus) is -0.379; in experiment [2], -0.118; in experiment [3] it was -0.0904; in [4], 0.31; in [5], -0.234; in [6], 0.0099. Moreover, the composite z-score in the experiment on Sam68 (KHDRBS1) was -0.741; in experiment [7], -0.173; in [8], -0.679; in experiment [9] it was -0.232; in experiment [10], -0.835; in experiment [11], -0.167. Besides, the composite z-score in experiment [12] is -1.03; in experiment [13] it was 0.722; in [14] it was -0.143; in the experiment on Lefty1, 0.777; in [16] it was 0.181. Further, the composite Z-score in [1] was 0.749 (inactive). Further, the z-score in experiment [15] is 1.08; in experiment [17] it was -0.514 (inactive).

For the origin of these results see PubChem BioAssay.
